# Results as given in PubChem BioAssay (NCI).
# Compounds without any hit were thinned out: in the full panel of roughly 83,000, 20% have a hit.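 Growth was measured after 48 h exposure to one concentration of compound in 96-well plates. Values under 10 count as active.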 Values without a mark were called inactive. The source made the active and inactive calls.
# Legend:
# Assay in all cases: NCI-60 one-dose screen, 48 h (100 = growth as untreated, 0 = no growth, -100 = all killed)
# Details in all cases: 10 µM unless noted
# SR leukemia = tested on: SR leukemia
# RPMI-8226 leukemia = tested on: RPMI-8226 leukemia
# OVCAR-8 ovarian = tested on: OVCAR-8 ovarian
# OVCAR-5 ovarian = tested on: OVCAR-5 ovarian
# OVCAR-4 ovarian = tested on: OVCAR-4 ovarian
# SK-OV-3 ovarian = tested on: SK-OV-3 ovarian
# IGROV1 ovarian = tested on: IGROV1 ovarian
# OVCAR-3 ovarian = tested on: OVCAR-3 ovarian
# HS 578T breast = tested on: HS 578T breast
# NCI/ADR-RES ovarian = tested on: NCI/ADR-RES ovarian
Structure (SMILES),growth (SR leukemia),growth (RPMI-8226 leukemia),growth (OVCAR-8 ovarian),growth (OVCAR-5 ovarian),growth (OVCAR-4 ovarian),growth (SK-OV-3 ovarian),growth (IGROV1 ovarian),growth (OVCAR-3 ovarian),growth (HS 578T breast),growth (NCI/ADR-RES ovarian)
Nc1ccc(CCCCc2ccccc2)c(Cl)c1,92.7%,85.4%,94%,96.7%,84.4%,98.7%,87.2%,94.3%,93.7%,104%
Oc1[nH]c2ccccc2c1/C=c1/cc2c(c(-c3ccc(F)cc3)n1)=Nc1ccccc1-2,10%,-40.5% (active),-19.6% (active),0.0696% (active),-65.1% (active),-7.93% (active),-7.94% (active),-77% (active),-7.82% (active),-18.7% (active)
Cc1nc(Nc2ccc(NC(=S)Nc3ccccc3)cc2)c2ccccc2n1,80.5%,98.6%,101%,110%,121%,107%,99.8%,118%,96%,107%
Cc1nc(Nc2ccc(S(=O)(=O)Nc3cc(C)on3)cc2)c2ccccc2n1,111%,111%,104%,101%,105%,93%,96.9%,103%,108%,
C=CCN1C(=O)[C@]2(SC1=S)[C@H](c1cccc(Cl)c1)CN(C)[C@]21C(=O)NC2C=CC(Cl)=C[C@H]21 (stereo not given in full),-22.6% (active),-5.81% (active),56%,80.5%,49.4%,58%,48.3%,38.4%,56%,
COC(=O)CNC(=O)C(=O)c1c(O)c(O)c(C(C)C)c2cc(C)c(-c3c(C)cc4c(C(C)C)c(O)c(O)c(C(=O)C(=O)NCC(=O)OC)c4c3O)c(O)c12,15%,20.4%,13%,30.4%,-5.2% (active),6.72% (active),21.1%,18%,20.2%,20.9%
Cc1ccc(NC(=O)C(Cl)Cl)cc1,97.2%,97%,99.5%,98.5%,116%,105%,95.4%,112%,102%,
O=c1[nH]c(NCc2nnnn2-c2ccc(Br)cc2)nc2sc3c(c12)CCCC3,86.3%,87.3%,81.4%,100%,95.2%,90.6%,104%,97.8%,100%,103%
C[C@@H]1CC[C@@H]2[C@@H]1[C@H](OC(=O)/C=C/c1ccccc1)[C@]1(CCCOCCOCCOCCOC(=O)CCCC[C@@H]3SC[C@@H]4NC(=O)N[C@@H]43)C[C@@H](OC(=O)CO)[C@@]2(C)O1,88.3%,112%,113%,101%,95.7%,102%,107%,104%,99.5%,105%
CCN(CC)CCNc1ccc(C)c2sc3cc(C)ccc3c(=O)c12,6.89% (active),10.4%,57%,79.5%,85.3%,74.8%,52.4%,76.6%,73%,
CN1C[C@@H](c2ccc(Cl)cc2)[C@]2(NC(=S)N(c3ccc(F)c(Cl)c3)C2=O)[C@@]12C(=O)NC1C=CC(Cl)=C[C@H]12 (stereo not given in full),0.495% (active),2.67% (active),60%,52.8%,57%,80.7%,41.9%,48.5%,77.6%,42%
CC1(C)N=C(N)N=C(N)N1c1cccc(CN)c1,105%,99.9%,93.3%,89.2%,93.8%,101%,88.8%,94.9%,95.6%,96.4%
C=C1C(=O)O[C@H]2[C@H]1CC/C(C(=O)NCCCCCCCCNC(=O)/C1=C/CC[C@@]3(C)O[C@H]3[C@H]3OC(=O)C(=C)[C@@H]3CC1)=C\CC[C@@]1(C)O[C@@H]21,20.2%,33.6%,93.4%,97.1%,73.1%,93.5%,63.3%,33.1%,90.5%,
Cc1ccc(/C(=N\N=C(N)N)c2ccccc2)cc1,10.8%,-7.92% (active),22.4%,51.4%,15.8%,4.12% (active),-0.836% (active),-38.5% (active),31.5%,
Nc1nc(I)c2ncn(C3OC(CO)C(O)C3O)c2n1 (stereo not given),107%,157%,112%,104%,129%,100%,121%,112%,136%,105%
CCN(CC)S(=O)(=O)c1ccc(O)c(NC(=O)c2[nH]c(C)c(C(C)=O)c2CCc2ccc(Cl)cc2)c1,32.5%,28.3%,37.5%,92.7%,15.2%,37.8%,45.5%,24.1%,49.9%,50.5%
COc1ccc(CN2C(=O)/C(=C\c3cc(OC)c(OC)c(OC)c3)c3ccccc32)cc1,-21.6% (active),-31.1% (active),-7.07% (active),31%,23.3%,34%,-22.7% (active),-63.2% (active),47.7%,
CCN(CC)CC(=O)Nc1cccc(C(=O)OC(C)C)c1,95.2%,105%,108%,104%,103%,101%,104%,103%,120%,97%
Cn1nnnc1-c1ccc(N)cc1,87.6%,103%,107%,94.1%,100%,95.8%,99.2%,101%,96.8%,
O=C1N(c2ccccc2)C(=S)N[C@]12[C@H](c1ccccc1)C1CCCN1[C@]21C(=O)NC2C=CC(Cl)=C[C@H]21 (stereo not given in full),96%,73.7%,78.3%,117%,102%,88%,95.1%,106%,83.6%,
Cc1cc2c(F)c(Oc3ncnc(Nc4ccc(N5C[C@@H](C)N[C@@H](C)C5)cc4)c3C#N)cc(F)c2[nH]1,-26.4% (active),2.98% (active),25.6%,103%,16.2%,92.8%,73%,-29.6% (active),64%,50.6%
CCNCCNc1cc(-c2ccc(C(=O)OC)cc2)c(C#N)c2nc3ccccc3n12,-7.47% (active),20.8%,31.5%,102%,-19.2% (active),81.7%,53.5%,-57% (active),59.3%,57%
COc1ccc2cc(-c3ccc(C(=O)NN)c(C)n3)ccc2c1,78.4%,101%,102%,91.6%,90.8%,95.7%,101%,91.9%,99.4%,105%
OC(c1cccc(OCc2ccccc2)c1)c1nnc(-c2ccccc2)o1 (stereo not given),92.8%,57.8%,95.9%,102%,87.1%,106%,91.7%,104%,96.9%,
C=CC(=O)N[C@@H](Cc1ccc(-c2cc(Cl)cc(Cl)c2)cc1)[C@@H](O)[C@H](O)C(=O)O,92.8%,105%,85.9%,86.8%,99.9%,91.6%,105%,114%,92.9%,95.6%
CCOC(=O)C(O)C(O)(c1ccccc1)c1ccccc1 (stereo not given),95%,106%,108%,90.4%,111%,97%,100%,108%,108%,102%
CCNCCNc1cc(-c2ccc(Cl)cc2)c(C#N)c2nc3ccccc3n12,-35.6% (active),-19.4% (active),10.7%,4.7% (active),-9.51% (active),31.5%,22.4%,-78.2% (active),-36% (active),22.6%
COc1ccc(/C(C)=N/NS(=O)(=O)c2ccc(C)cc2)cc1OC,137%,95.3%,104%,109%,107%,86.8%,114%,110%,97.2%,101%
